Data on 17 compounds can be found in PubChem BioAssay.

The structures appear in SMILES notation. Unmarked numbers belong to inactive results.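 The calls were made as follows: active = inhibition over a set limit, the all-compound mean plus 3 SD, in both replicate runs; inconclusive = over that limit in just one replicate run; inactive = at or under that limit in both runs.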

This test can be described thus: inhibitors of the yeast RAM network, pilot screen, dse1pr::URA3 reporter, 5-FOA selection (AID 869).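 Also: 0% = DMSO wells with no growth and 100% = 10 µM 1-NA-PP1 with full growth; RAM network block rescues cells from 5-FOA so hits raise OD615 growth.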 As to conditions: S. cerevisiae dse1pr::URA3 5-FOA growth, OD615, 2 d; at 10 µM; hits give high values; strain carries analog-sensitive mutant Cbk1 kinase.
In the case of `O=C(CSc1nc2c(cnn2-c2ccc(F)cc2)c(=O)[nH]1)N1CCCCCC1`, the inhibition – broadly, the relative decrease from the control value, in per cent – was 1.53%.

On to `CCNc1nnc(-c2ccccc2OC)s1`, for which the inhibition is -0.485%.

`O=[n+]1c2c(n([O-])c3c1CCCC3)CCCCC2`: the inhibition is 0.345%. Consider `O=C(O)C1C(c2ccccc2)C(C(=O)OCc2ccco2)C1c1ccccc1` (configuration not stated), for which the inhibition is 0.645%. The value for `CCOC(=O)Cc1nnc(NC(=O)C(CC)Sc2nc(C)cc(=O)[nH]2)s1` (configuration not stated) was 2.96%. Then `Cc1ccc(OCCSc2cc(C)nc(N)n2)cc1`, with 1.12%.

For `O=C(NCCN1CCCC1)c1ccc(CS(=O)(=O)c2c(Cl)cccc2Cl)o1`, the inhibition was 1.5%. Take `O=P(O)(CCc1ccccn1)CN1CCOCC1`: the inhibition was 2.73%. Turning to `CCOC(=O)CN1Cc2cccc(C(=O)O)c2C1=O`, the inhibition is 0.535%. The value for `CC(C)=C(NC(=O)c1ccccc1)C(=O)NCCCC(=O)O` was 1.5%; that for `Cc1c(NS(=O)(=O)c2ccccc2)cc(Cl)c(O)c1C` was 0.695%; that for `O=C(CN1C(=O)CSc2ncccc21)NCCN1CCOCC1` was 2.09%.

In the case of `CC/C(=C\C(=O)c1ccncc1)Nc1ccc(O)cc1`, the inhibition was 1.58%.

Regarding `Cn1c(=O)c2cc(NCc3ccccc3)nnc2n(C)c1=O`, the inhibition was 0.38%. As to `Cc1oc2cc(O)ccc2c(=O)c1Oc1ccccc1Br`, the inhibition is 1.68%. The value for `Cc1ccnc(NC2c3ccccc3C(=O)N2Cc2ccccc2Cl)c1` (configuration not stated) was 2.44%. Then `CCN=C(Nc1ccc2c(c1)OCO2)SC1CC(=O)N(c2ccccc2F)C1=O` (configuration not stated), with 3.15%.
